Source: the supplement of paper PMC6953052
Several values for one entry are separate records, joined by “and”; a condition that tells them apart may be missing. Equal entries are not always repeated. ± gives the standard deviation of the averaged measurements. Over roughly 1,700 compounds, “fraction of GFP-LC3-positive cells (≥5 vesicles/cell)” has its median near 0.058; the highest 2% begin near 0.59. Only a selection was taken, and the highest values are over-represented in it overall.

system: CbCln3 +/+ GFP-LC3 cerebellar neuronal cells; assay: fraction of GFP-LC3-positive cells (≥5 vesicles/cell); higher = more autophagosome accumulation
Outline: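 In 384-well plates at 2 × 10^3 cells per well, GFP-LC3-expressing wild-type or mutant CbCln3 cerebellar cells took ~50 nL of compound in DMSO by pin transfer, in duplicate, for 24 h at 33 °C. Staining with Hoechst 33342 and LysoTracker Red over the final 30 min preceded fixation in 3.2% PFA and imaging of three fields per well at 10×. CellProfiler then counted GFP-LC3 vesicles in each cell, and out-of-focus images were dropped before the fraction of cells with 5 or more vesicles was averaged over duplicates.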

Compound	fraction of GFP-LC3-positive cells
CCOC(=O)C1=C(C)NC(=S)NC1c1cccc(O)c1 (centres undefined) [Monastrol]	0.199
CNC1(C)C2CCC(C2)C1(C)C.Cl (centres undefined) [Mecamylamine hydrochloride]	0.093
CN(Cc1cnc2nc(N)nc(N)c2n1)c1ccc(C(=O)NC(CCC(=O)O)C(=O)O)cc1 (racemic) [Amethopterin (R,S)]	0.0411
CC(=O)Oc1ccc(C(c2ccc(OC(C)=O)cc2)c2ccccn2)cc1 [Bisacodyl]	0.0605
CC/C=C\C/C=C\C/C=C\C/C=C\CCCCC(=O)O [6(Z), 9(Z), 12(Z), 15(Z)-Octadecatetraenoic acid]	0.0591
CC(C(=O)O)c1ccc(-c2ccccc2)c(F)c1 (centres undefined) [Flurbiprofen]	0.0432
Cl.O=C1CC2(CCCC2)CC(=O)N1CCCCN1CCN(c2ncccn2)CC1 [Buspirone hydrochloride]	0.0334
CC(C)[N+]1(C)[C@@H]2CC[C@@H]1CC(OC(=O)C(CO)c1ccccc1)C2.[Br-] (some centres undefined) [Ipratropium bromide]	0.0779
CC[C@]12CCCN3CCc4c(n(c5ccccc45)[C@](O)(C(=O)OC)C1)[C@@H]32 [Epivincamine]	0.0608
CC(=O)N(CC(O)CN(C(C)=O)c1c(I)c(C(=O)NCC(O)CO)c(I)c(C(=O)NCC(O)CO)c1I)c1c(I)c(C(=O)NCC(O)CO)c(I)c(C(=O)NCC(O)CO)c1I (centres undefined) [Iodixanol]	0.0455
COc1ccc2cc(C(C)C(=O)O)ccc2c1 (centres undefined) [Naproxen]	0.053
CC(C)(C)C(=O)OCOC(=O)[C@@H]1N2C(=O)[C@@H](/N=C/N3CCCCCC3)[C@H]2SC1(C)C.Cl [Pivmecillinam hydrochloride]	0.0551
C[N+]1(C)CCC(OC(=O)C(O)(c2ccccc2)C2CCCC2)C1.[Br-] (centres undefined) [Glycopyrrolate]	0.0526
CCCCC/C=C\C\C=C/C=C/C=C/[C@@H](O)[C@@H](O)CCCC(=O)O	0.0542
O=C(O)c1cccnc1 [Niacin]	0.0475
CC/C=C\C/C=C\C/C=C\C/C=C\C/C=C\C/C=C\CCC(=O)O [Docosahexaenoic acid (22:6 N-3)]	0.0787
CC/C=C\C/C=C\C/C=C\C/C=C\C/C=C\C/C=C\CCC(=O)O	0.0655
CC/C=C\C/C=C\C/C=C\C/C=C\C/C=C\C/C=C\CCC(=O)O [Docosahexaenoic acid (22:6 n-3)]	0.0751
C[C@@H]1C[C@H]2[C@@H]3CCC4=CC(=O)C=C[C@]4(C)[C@@]3(F)[C@@H](O)C[C@]2(C)[C@@]1(O)C(=O)CO [dexamethasone]	0.0637
CCCCCCCC(=O)OC[C@H](CO)OC(=O)CCCCCCC [1,2-Dioctanoyl-SN-glycerol]	0.058
CCCCCCCC(=O)OC[C@H](CO)OC(=O)CCCCCCC	0.0799

Compound	fraction of GFP-LC3-positive cells
O=c1[nH]c(=O)n([C@H]2C[C@H](O)[C@@H](CO)O2)cc1I [Idoxuridine]	0.122
CC(C)(C)NC[C@H](O)COc1nsnc1N1CCOCC1.O=C(O)/C=C\C(=O)O [Timolol maleate salt]	0.0791
CSc1ccc2c(c1)N(CCC1CCCCN1C)c1ccccc1S2.Cl (centres undefined) [Thioridazine hydrochloride]	0.103
O=C(CCCN1CCC(O)(c2ccc(Br)cc2)CC1)c1ccc(F)cc1 [Bromperidol]	0.0553
CC(C)COCC(CN(Cc1ccccc1)c1ccccc1)N1CCCC1 (centres undefined)	0.773
Cl.c1ccc(CN(CC2=NCCN2)c2ccccc2)cc1 [Antazoline hydrochloride]	0.048
CC(C)COCC(CN(Cc1ccccc1)c1ccccc1)N1CCCC1.Cl (centres undefined) [Bepridil hydrochloride]	0.0674
NC[C@H]1O[C@H](OC2[C@@H](N)C[C@@H](N)[C@H](O)[C@H]2O[C@@H]2O[C@H](CO)[C@@H](O)[C@H]2O)[C@H](N)[C@@H](O)[C@@H]1O.O=S(=O)(O)O (some centres undefined) [Ribostamycin sulfate salt]	0.0446
CC(C[N+](C)(C)C)OC(N)=O.[Cl-] (centres undefined) [Bethanechol chloride]	0.0276
COc1cc(OC)c(C(=O)CCCN2CCCC2)c(OC)c1.Cl [Buflomedil hydrochloride]	0.0492
Nc1ccc(S(=O)(=O)Nc2ccnn2-c2ccccc2)cc1 [Sulfaphenazole]	0.0807
Cl.NCc1ccc(S(N)(=O)=O)cc1 [Mafenide hydrochloride]	0.087
CCCCOc1cc(C(=O)OCCN(CC)CC)ccc1N.Cl [Benoxinate hydrochloride]	0.0443
C[N+](C)(C)CCCCCC[N+](C)(C)C.O.O.[Br-].[Br-] [Hexamethonium dibromide dihydrate]	0.0307
O=S(=O)(NCCNC/C=C/c1ccc(Br)cc1)c1cccc2cnccc12	0.0303 ± 0.022
CS(=O)(=O)Nc1ccc([N+](=O)[O-])cc1Oc1ccccc1 [Nimesulide]	0.0281
Cn1c([N+](=O)[O-])cnc1COC(N)=O [Ronidazole]	0.116
NC(=O)c1ccc(-c2nc(-c3ccc4c(c3)OCO4)c(-c3ccccn3)[nH]2)cc1	0.0591
CCCCC/C=C\C/C=C\CCCCCCCC(N)=O	0.0698
CCCCC/C=C\C/C=C\CCCCCCCC(N)=O [Linoleamide]	0.0419
C=C(C)[C@@H]1CC[C@]2(C(=O)O)CC[C@]3(C)[C@H](CC[C@@H]4[C@@]5(C)CC[C@H](O)C(C)(C)[C@@H]5CC[C@]43C)[C@@H]12 [Betulinic acid]	0.0607

Compound	fraction of GFP-LC3-positive cells
CCCCC/C=C\C/C=C\C/C=C\C=C\[C@@H](O)CCCC(=O)O	0.0555 ± 0.014
Oc1cc2c(cc1O)CN(C(=S)NCCc1ccc(Cl)cc1)CCC2 [capsazepine]	0.197
O=C(Nc1ccccc1)c1cc([N+](=O)[O-])ccc1Cl	0.0781
CCC(=O)[C@@]1(C)[C@H](C)C[C@H]2[C@@H]3CCC4=CC(=O)C=C[C@]4(C)[C@H]3[C@@H](O)C[C@@]21C [Rimexolone]	0.0676
CCCCNc1cc(C(=O)O)cc(S(N)(=O)=O)c1Oc1ccccc1 [Bumetanide]	0.0472
C[C@@H](O)[C@H]1C(=O)N2C(C(=O)O)=C(SCCNC=N)C[C@H]12 [Imipenem]	0.032
CCCCCN(CCCCC)C(=O)C(CCC(=O)[O-])NC(=O)c1ccc(Cl)c(Cl)c1.[Na+] (centres undefined) [Lorglumide sodium salt]	0.0541
Cc1[nH]c(=O)c(C#N)cc1-c1ccncc1 [Milrinone]	0.0445
CC(N/C(=N/C#N)Nc1ccncc1)C(C)(C)C (centres undefined) [Pinacidil]	0.0667
CCCCC[C@H](O)CC(=O)CCc1ccc(O)c(OC)c1	0.0534
CN1CCN2c3ccccc3Cc3ccccc3C2C1.Cl (centres undefined) [Mianserine hydrochloride]	0.0536
CCCC[C@@H](C=O)NC(=O)[C@H](CC(C)C)NC(=O)OCc1ccccc1 [calpeptin]	0.0616
CC(C)C[C@@H](C=O)NC(=O)[C@H](CC(C)C)NC(=O)OCc1ccccc1	0.0921
CCCC[C@@H](C=O)NC(=O)[C@H](CC(C)C)NC(=O)OCc1ccccc1	0.088
CC(C)C[C@@H](C=O)NC(=O)[C@H](CC(C)C)NC(=O)[C@H](CC(C)C)NC(=O)OCc1ccccc1	0.736 ± 0.077
CC/C(=C(/CC)c1ccc(O)cc1)c1ccc(O)cc1 [Diethylstilbestrol]	0.0323
O=C(O)/C=C/c1ccc(O)c(O)c1 [Caffeic acid]	0.0546
O=C(/C=C/c1ccc(O)c(O)c1)O[C@@H]1C[C@](O)(C(=O)O)C[C@@H](O)[C@H]1O [Chlorogenic acid]	0.0755
O=C(/C=C/c1ccc(O)c(O)c1)OCCc1ccccc1	0.624
FC(F)(F)c1ccccc1-n1ccnc1	0.0512
O=C(O)CCc1nc(-c2ccccc2)c(-c2ccccc2)o1 [Oxaprozin]	0.047

Compound	fraction of GFP-LC3-positive cells
COc1ccc2c(c1)C(=O)N(CCc1ccc(S(=O)(=O)NC(=O)NC3CCCCC3)cc1)C(=O)C2(C)C [Gliquidone]	0.0709
CC(C(=O)[O-])c1cccc(Oc2ccccc2)c1.CC(C(=O)[O-])c1cccc(Oc2ccccc2)c1.CC(C(=O)[O-])c1cccc(Oc2ccccc2)c1.O.O.[Ca+2] (centres undefined) [Fenoprofen calcium salt dihydrate]	0.0249
C[N+](C)(CCOc1ccccc1)Cc1ccccc1.O=C([O-])c1cc2ccccc2cc1O [Bephenium hydroxynaphthoate]	0.0458
Cc1ccc(NC(=O)c2cccc(N(C)C)c2)cc1NC(=O)c1ccc(O)cc1	0.0842 and 0.161
CCCCCCCC/C=C\CCCCCCCC(N)=O	0.0449
Cl.Clc1ccc(Cn2c(CN3CCCC3)nc3ccccc32)cc1 [Clemizole hydrochloride]	0.063
CCN(CC)CCOc1ccc(/C(=C(/Cl)c2ccccc2)c2ccccc2)cc1.O=C(O)CC(O)(CC(=O)O)C(=O)O [Clomiphene citrate (Z,E)]	0.0397
CCOc1ccc(Cc2nccc3cc(OCC)c(OCC)cc23)cc1OCC.Cl [Ethaverine hydrochloride]	0.0346
NCCc1c[nH]cn1	0.0411
CCOC1O[C@H]([C@@H](COCc2ccccc2)OCc2ccccc2)[C@H](OCc2ccccc2)[C@H]1O (some centres undefined) [Tribenoside]	0.102
CCOC(=O)C1=C[C@]2(CC)CCCN3CCc4c(n1c1ccccc41)[C@@H]32 [Vinpocetine]	0.0378
O=C(O)c1ccc(C2=C3C=CC4=[N]3->[Mn+3]35<-[N]6=C(C=CC6=C(c6ccc(C(=O)O)cc6)c6ccc2[n]63)C(c2ccc(C(=O)O)cc2)=c2ccc([n]25)=C4c2ccc(C(=O)O)cc2)cc1.[Cl-] (centres undefined)	0.0485
CCCCCCCCCCCCCCCC(=O)NCCc1ccc(O)c(O)c1 [Palmitoyl dopamine]	0.0673
CCCCc1ccc2[nH]c(NC(=O)OC)nc2c1 [Parbendazole]	0.609
CC(C(=O)O)c1ccc(C(=O)c2cccs2)cc1 (centres undefined) [Suprofen]	0.0679
COC(=O)Nc1nc2cc(Sc3ccccc3)ccc2[nH]1 [Fenbendazole]	0.24
COC(=O)Nc1nc2cc(SC(C)C)ccc2[nH]1 [Methiazole]	0.499
COC(=O)Nc1nc2cc(C(=O)c3cccs3)ccc2[nH]1 [Nocodazole]	0.627
COC(=O)Nc1nc2cc(C(=O)c3ccccc3)ccc2[nH]1 [Mebendazole]	0.619
COC(=O)Nc1nc2cc(C(=O)c3cccs3)ccc2[nH]1 [nocodazole]	0.681
CCCSc1ccc2[nH]c(NC(=O)OC)nc2c1 [Albendazole]	0.548
